The results in this text go back to ChEMBL document CHEMBL1961873, “Compounds: GSK PKIS; Assays: Nanosyn kinase panel” (2012).

The term inhibition denotes the change of the read-out against control, counted positive when it falls.

In assay [1] the target is Sphingosine kinase 1 (Homo sapiens) (UniProt Q9NYA1). The note with it: at 1 µM.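 Also: mean SPHK1 inhibition value reported from the GSK PKIS kinase panel screen.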
The target in assay [2] is T1, Sphingosine kinase 2 (Homo sapiens) (UniProt Q9NRA0).
T1 sequence (whole entry): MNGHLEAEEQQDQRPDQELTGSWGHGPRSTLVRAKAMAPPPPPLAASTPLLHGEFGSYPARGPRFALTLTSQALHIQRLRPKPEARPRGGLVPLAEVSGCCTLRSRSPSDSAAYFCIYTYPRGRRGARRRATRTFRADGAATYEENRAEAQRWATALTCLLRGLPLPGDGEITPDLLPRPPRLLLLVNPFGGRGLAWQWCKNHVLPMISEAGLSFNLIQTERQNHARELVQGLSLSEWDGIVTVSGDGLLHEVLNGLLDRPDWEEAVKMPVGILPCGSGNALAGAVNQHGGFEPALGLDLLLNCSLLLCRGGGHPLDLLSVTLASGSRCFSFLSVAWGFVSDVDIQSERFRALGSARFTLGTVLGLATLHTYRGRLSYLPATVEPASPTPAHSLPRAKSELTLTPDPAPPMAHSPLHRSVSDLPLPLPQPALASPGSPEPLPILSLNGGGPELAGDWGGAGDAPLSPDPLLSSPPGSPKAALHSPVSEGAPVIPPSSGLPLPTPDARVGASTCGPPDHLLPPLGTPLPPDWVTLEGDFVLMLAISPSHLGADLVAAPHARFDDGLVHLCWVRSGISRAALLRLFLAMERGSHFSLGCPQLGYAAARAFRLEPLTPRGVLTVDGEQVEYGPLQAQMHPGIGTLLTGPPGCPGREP
The note with it: at 0.1 µM.

The target of assay [3] is T1, Sphingosine kinase 2 (Homo sapiens). The note with it: at 1 µM.
The target of assay [4] is Casein kinase II subunit alpha (Homo sapiens) (UniProt P68400). The note with it: at 0.1 µM.
Assay [5] shares this target. The note with it: at 1 µM.
The target in assay [6] is T2, Inhibitor of nuclear factor kappa-B kinase subunit alpha (Homo sapiens) (UniProt O15111).
T2 sequence (whole entry): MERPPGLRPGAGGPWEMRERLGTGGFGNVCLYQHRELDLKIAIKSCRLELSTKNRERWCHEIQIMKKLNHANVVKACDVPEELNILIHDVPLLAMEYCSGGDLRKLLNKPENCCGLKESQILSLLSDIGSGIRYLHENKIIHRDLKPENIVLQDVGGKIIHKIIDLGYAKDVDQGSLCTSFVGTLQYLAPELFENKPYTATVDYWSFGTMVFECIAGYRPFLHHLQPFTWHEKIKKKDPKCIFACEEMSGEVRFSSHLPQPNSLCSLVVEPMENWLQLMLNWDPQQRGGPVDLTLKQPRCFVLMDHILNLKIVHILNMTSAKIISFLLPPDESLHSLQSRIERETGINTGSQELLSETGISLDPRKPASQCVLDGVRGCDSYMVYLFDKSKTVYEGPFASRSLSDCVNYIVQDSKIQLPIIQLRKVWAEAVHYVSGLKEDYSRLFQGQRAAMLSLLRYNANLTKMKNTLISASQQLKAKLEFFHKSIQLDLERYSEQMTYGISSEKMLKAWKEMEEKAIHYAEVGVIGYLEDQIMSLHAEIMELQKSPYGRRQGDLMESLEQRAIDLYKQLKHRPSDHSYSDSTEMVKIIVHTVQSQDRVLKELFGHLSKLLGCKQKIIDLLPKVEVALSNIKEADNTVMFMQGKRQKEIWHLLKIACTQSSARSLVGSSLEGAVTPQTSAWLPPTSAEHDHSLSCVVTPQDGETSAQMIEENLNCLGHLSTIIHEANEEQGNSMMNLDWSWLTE
The note with it: at 0.1 µM.

For assay [7], the target named is T2, Inhibitor of nuclear factor kappa-B kinase subunit alpha (Homo sapiens). The note with it: at 1 µM.
Assay [8] has as its target T3, Inhibitor of nuclear factor kappa-B kinase subunit beta (Homo sapiens) (UniProt O14920).
T3 sequence (whole entry): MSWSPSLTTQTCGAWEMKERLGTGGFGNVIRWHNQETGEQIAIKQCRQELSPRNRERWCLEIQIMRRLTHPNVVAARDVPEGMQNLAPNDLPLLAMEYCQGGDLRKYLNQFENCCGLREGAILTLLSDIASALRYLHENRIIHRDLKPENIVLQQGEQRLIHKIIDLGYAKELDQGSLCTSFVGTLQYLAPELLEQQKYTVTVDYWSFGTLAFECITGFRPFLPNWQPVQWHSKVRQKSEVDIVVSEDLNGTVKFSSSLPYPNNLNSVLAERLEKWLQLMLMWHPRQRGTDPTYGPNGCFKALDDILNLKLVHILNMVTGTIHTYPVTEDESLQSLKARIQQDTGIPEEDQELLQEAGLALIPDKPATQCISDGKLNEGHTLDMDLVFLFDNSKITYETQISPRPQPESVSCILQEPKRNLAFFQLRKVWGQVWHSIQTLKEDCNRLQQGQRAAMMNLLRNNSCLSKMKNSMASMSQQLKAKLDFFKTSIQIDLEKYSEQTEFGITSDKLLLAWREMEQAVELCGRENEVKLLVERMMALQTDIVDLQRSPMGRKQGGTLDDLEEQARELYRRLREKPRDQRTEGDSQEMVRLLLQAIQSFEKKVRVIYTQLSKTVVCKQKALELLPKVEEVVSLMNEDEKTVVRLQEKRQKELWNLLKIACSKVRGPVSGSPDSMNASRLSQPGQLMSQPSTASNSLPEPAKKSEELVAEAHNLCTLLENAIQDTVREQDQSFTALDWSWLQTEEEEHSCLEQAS
The note with it: at 0.1 µM.

The target of assay [9] is T3, Inhibitor of nuclear factor kappa-B kinase subunit beta (Homo sapiens). The note with it: at 1 µM.
The target of assay [10] is T4, Inhibitor of nuclear factor kappa-B kinase subunit epsilon (Homo sapiens) (UniProt Q14164).
T4 sequence (whole entry): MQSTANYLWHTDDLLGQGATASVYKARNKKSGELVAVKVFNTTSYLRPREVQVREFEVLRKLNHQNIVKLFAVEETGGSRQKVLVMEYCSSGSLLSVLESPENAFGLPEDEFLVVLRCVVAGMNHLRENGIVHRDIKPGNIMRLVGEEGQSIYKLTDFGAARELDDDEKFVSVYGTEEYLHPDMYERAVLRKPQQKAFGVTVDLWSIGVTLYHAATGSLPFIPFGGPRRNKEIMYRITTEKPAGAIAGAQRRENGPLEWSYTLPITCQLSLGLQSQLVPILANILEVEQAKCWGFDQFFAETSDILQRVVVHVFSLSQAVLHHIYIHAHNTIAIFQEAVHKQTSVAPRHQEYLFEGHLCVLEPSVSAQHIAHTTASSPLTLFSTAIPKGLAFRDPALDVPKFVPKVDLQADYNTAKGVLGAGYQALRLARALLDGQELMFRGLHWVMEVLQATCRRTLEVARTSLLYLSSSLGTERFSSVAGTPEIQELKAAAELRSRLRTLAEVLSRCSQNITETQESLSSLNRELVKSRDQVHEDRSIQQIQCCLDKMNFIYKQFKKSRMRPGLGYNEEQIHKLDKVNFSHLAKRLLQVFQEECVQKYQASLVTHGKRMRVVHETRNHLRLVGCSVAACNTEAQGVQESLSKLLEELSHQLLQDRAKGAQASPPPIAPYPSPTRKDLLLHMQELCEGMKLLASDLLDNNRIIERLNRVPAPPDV
The note with it: at 0.1 µM.

In assay [11] the target is T4, Inhibitor of nuclear factor kappa-B kinase subunit epsilon (Homo sapiens). The conditions noted are these: at 1 µM.
Assay [12] concerns the target T5, Serine/threonine-protein kinase Nek1 (Homo sapiens) (UniProt Q96PY6).
T5 sequence (whole entry): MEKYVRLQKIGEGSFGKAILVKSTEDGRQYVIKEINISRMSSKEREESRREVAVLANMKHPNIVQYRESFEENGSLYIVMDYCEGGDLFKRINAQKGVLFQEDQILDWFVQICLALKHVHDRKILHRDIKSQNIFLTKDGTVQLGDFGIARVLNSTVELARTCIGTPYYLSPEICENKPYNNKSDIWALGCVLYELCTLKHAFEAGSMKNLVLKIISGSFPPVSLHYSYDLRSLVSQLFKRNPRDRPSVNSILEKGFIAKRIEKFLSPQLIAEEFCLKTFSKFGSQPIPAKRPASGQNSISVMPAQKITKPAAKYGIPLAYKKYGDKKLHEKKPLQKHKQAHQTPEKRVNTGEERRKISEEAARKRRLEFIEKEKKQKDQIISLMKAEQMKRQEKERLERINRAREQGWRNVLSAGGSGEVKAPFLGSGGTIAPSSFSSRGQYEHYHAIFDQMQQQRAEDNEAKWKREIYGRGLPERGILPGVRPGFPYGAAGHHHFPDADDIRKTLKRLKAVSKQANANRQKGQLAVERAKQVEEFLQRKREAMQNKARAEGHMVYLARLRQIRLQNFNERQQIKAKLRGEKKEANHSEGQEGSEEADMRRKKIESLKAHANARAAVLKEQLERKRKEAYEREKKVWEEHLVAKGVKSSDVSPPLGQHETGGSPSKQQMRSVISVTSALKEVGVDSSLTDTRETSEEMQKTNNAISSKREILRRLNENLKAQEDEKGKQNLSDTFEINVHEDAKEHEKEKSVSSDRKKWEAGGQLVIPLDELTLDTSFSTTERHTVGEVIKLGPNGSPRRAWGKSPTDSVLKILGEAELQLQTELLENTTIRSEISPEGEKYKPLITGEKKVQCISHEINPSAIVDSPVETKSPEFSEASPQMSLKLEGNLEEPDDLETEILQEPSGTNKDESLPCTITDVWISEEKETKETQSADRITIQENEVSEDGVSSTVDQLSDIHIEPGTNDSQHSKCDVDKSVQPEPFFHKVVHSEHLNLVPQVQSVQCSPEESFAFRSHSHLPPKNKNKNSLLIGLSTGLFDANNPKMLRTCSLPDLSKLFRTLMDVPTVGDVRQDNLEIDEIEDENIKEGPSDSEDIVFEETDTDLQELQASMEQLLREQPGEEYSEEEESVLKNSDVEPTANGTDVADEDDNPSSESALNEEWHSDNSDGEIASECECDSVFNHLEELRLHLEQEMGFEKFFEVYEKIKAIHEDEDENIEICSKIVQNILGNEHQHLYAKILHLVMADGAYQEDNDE
The note with it: at 0.1 µM.

Assay [13] deals with T5, Serine/threonine-protein kinase Nek1 (Homo sapiens). The conditions noted are these: at 1 µM.
Assay [14] deals with T6, Serine/threonine-protein kinase Nek2 (Homo sapiens) (UniProt P51955).
T6 sequence (whole entry): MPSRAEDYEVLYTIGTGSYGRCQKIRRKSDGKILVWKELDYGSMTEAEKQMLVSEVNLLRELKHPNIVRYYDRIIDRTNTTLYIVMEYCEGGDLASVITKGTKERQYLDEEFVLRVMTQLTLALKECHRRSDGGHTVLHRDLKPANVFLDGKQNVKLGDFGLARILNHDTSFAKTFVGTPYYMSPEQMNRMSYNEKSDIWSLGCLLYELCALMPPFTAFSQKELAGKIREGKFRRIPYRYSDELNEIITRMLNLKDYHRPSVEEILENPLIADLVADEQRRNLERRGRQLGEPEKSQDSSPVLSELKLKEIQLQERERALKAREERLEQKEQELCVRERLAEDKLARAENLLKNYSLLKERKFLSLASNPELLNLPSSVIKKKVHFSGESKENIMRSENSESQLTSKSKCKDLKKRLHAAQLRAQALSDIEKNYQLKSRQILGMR
The conditions noted are these: at 0.1 µM.

In assay [15] the target is T6, Serine/threonine-protein kinase Nek2 (Homo sapiens). The note with it: at 1 µM.
Assay [16] addresses Serine/threonine-protein kinase Nek6 (Homo sapiens) (UniProt Q9HC98). The conditions noted are these: at 0.1 µM.
The target is the same in assay [17]. The note with it: at 1 µM.
For assay [18], the target named is Serine/threonine-protein kinase Nek7 (Homo sapiens) (UniProt Q8TDX7). The conditions noted are these: at 0.1 µM.
For assay [19] the target is unchanged. The conditions noted are these: at 1 µM.
The target in assay [20] is T7, Serine/threonine-protein kinase Nek9 (Homo sapiens) (UniProt Q8TD19).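 Also: reported value is the mean percent inhibition of NEK9.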
T7 sequence (whole entry): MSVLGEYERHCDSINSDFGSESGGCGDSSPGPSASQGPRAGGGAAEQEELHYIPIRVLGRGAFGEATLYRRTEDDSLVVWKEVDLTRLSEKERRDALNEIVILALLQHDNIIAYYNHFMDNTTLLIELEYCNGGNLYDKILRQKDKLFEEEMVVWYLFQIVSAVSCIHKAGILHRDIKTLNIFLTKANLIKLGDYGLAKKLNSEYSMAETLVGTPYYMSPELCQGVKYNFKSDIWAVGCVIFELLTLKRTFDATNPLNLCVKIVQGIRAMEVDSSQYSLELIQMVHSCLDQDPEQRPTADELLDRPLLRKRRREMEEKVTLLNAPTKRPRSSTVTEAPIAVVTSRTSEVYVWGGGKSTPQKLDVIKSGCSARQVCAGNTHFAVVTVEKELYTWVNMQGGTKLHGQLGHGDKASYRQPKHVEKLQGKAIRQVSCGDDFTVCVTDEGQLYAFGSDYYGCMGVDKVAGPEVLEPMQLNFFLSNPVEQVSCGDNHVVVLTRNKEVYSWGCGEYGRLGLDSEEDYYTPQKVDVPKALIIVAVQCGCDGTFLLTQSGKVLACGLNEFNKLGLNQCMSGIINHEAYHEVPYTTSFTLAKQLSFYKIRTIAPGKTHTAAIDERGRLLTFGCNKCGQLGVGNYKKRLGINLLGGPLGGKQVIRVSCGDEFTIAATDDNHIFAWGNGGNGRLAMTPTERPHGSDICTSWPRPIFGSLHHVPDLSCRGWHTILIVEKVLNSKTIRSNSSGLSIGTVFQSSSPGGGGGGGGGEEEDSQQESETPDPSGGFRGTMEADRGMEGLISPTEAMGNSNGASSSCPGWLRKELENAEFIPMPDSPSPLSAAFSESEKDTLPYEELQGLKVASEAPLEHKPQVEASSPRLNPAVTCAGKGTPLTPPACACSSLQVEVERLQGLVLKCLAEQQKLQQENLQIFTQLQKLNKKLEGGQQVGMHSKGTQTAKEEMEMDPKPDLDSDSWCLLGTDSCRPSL
The note with it: at 0.1 µM.

Chain of Casein kinase II subunit alpha (Homo sapiens) (P68400 whole entry, looked up): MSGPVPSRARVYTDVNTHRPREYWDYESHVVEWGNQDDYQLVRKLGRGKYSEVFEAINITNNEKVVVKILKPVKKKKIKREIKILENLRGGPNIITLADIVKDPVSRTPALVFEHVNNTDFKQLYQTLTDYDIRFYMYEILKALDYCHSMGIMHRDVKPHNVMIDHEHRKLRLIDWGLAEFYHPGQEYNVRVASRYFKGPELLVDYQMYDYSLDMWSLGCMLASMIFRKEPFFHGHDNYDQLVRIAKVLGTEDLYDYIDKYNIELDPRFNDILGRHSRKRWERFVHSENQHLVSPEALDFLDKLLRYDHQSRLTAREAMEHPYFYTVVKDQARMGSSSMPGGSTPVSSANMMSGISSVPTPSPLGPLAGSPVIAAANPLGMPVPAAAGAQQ
Chain of Serine/threonine-protein kinase Nek7 (Homo sapiens) (Q8TDX7 whole entry, looked up): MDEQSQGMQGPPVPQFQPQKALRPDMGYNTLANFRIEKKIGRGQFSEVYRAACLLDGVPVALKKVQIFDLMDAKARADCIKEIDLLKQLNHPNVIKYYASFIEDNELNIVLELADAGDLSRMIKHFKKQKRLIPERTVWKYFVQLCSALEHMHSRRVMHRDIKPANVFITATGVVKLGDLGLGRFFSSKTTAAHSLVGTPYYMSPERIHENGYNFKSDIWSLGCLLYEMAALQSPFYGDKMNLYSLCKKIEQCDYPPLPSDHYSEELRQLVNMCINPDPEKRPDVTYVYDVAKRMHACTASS
Chain of Serine/threonine-protein kinase Nek6 (Homo sapiens) (Q9HC98 whole entry): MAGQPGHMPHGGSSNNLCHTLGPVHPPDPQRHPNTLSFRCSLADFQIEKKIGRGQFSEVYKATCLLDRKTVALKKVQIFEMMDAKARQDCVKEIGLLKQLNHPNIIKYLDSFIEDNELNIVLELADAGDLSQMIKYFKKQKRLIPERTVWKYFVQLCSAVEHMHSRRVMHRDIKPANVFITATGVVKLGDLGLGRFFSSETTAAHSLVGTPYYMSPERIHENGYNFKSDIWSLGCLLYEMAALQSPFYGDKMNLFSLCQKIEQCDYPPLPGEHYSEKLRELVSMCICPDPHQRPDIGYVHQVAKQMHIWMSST
Chain of Sphingosine kinase 1 (Homo sapiens) (Q9NYA1 whole entry): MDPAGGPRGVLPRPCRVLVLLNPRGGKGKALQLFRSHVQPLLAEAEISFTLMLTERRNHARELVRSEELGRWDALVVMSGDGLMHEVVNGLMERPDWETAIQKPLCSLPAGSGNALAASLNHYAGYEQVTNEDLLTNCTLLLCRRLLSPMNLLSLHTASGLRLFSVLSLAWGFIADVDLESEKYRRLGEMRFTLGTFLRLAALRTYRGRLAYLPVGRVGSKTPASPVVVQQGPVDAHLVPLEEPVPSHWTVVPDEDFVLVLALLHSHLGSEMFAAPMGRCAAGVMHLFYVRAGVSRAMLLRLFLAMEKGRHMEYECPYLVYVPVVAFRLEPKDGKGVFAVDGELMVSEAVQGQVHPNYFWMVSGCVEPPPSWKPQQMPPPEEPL

Turning to `O=C(O[C@H]1CN[C@H](C#Cc2cc3ncnc(Nc4ccc5c(ccn5Cc5cc(F)ccc5F)c4)c3s2)C1)N1CCOCC1`, the inhibition is -2.46% in assay [1]; 0% in [2]; 1.37% in assay [3]; 7.47% in [4]; 0.25% in [5]; 8.85% in assay [6]. For the same compound, the inhibition in [7] turned out to be 10.1%; in assay [8], 7.42%; in [9] it was 9.24%; in [10] it was 6.23%; in [11], 3.8%; in [12] it was 2.94%. The inhibition in assay [13] is 1.91%; in [14], 2.01%; in assay [15], 7.68%; in [16], 4.81%; in assay [17] it was 1.23%; in [18], 4.67%. In addition, the inhibition came out at 3.63% in assay [19] and 4.24% in assay [20].
